For 2 compounds, Potency and outcome results are on record in PubChem BioAssay (NCATS).

Inconclusive results are not listed. The source made the active and inactive calls. Unless noted, the call rests on the fitted dose curve; in most records, active means well fitted curve in the direction sought with a large enough effect; inconclusive means small, poorly fitted or top-dose-only effect, or another doubt; inactive means no such curve, though single readings can be large; an effect the other way counts as inactive or inconclusive.

In test [1] the target is Muscarinic acetylcholine receptor M1 (Rattus norvegicus) (UniProt P08482). Kind of test: qHTS Assay for Antagonists of Acetylcholine Muscarinic M1 Receptor: Kinetic Measurement of Intracellular Calcium Response (AID 943). Further: nearly all actives have a fitted effect of over 75% in size. Further: potency means the concentration at half of the fitted maximal effect. Summed up:
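Antagonism measured as reduction of carbachol-evoked (EC80, 100 nM final) calcium flux in rat M1-CHO cells after 10 min compound exposure. Fluo-4 signal read kinetically; ratio of maximal to basal fluorescence.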
For orientation: qHTS replaces the single test concentration by a dilution series.

For test [2] the target is unchanged. In words: qHTS Assay for Antagonists of Acetylcholine Muscarinic M1 Receptor: Measurement of IP-One Response (AID 944). Further: nearly all actives have a fitted effect of over 75% in size. Further: potency means the concentration at half of the fitted maximal effect. Summed up:
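IP1 accumulation measured via TR-FRET between d2-IP1 and Eu-cryptate anti-IP1 antibody after carbachol (200 nM, EC80) stimulation for 30 min; rat M1-transfected CHO cells received compound 10 min before agonist.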

The target of test [3] is Pyruvate kinase (Leishmania mexicana) (UniProt Q27686). In words: qHTS Validation Assay for Inhibitors of Leishmania Mexicana Pyruvate Kinase (AID 945). Put shortly:
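Compounds are tested as eight-point concentration series. Reactions contain 0.2 nM LmPYK E451W, 0.5 mM PEP, 0.1 mM ADP, 7 mM MgCl2 and 50 mM KCl at pH 7.2, run 1 h at room temperature, then read by PKLight luminescence.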

The target in test [4] is Pyruvate kinase PKM (Homo sapiens) (UniProt P14618). Kind of test: qHTS Assay for Activators of Human Muscle Pyruvate Kinase (AID 954; active means well fitted curve in the direction sought with a large enough effect, not every such curve was filed as active). Put shortly: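 Compound pinned into substrate mix (0.5 mM PEP, 0.1 mM ADP), then 0.1 nM PKM2 added; 1 h, RT. Stop/detection luciferase reagent added, luminescence read. Normalized to no-inhibition and no-enzyme or reference-inhibitor controls.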

Test [5] can be described thus: MultiTox-Fluor Cytotoxicity Assay - LYMP1-002 - Live Cells (AID 955). Put shortly: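 After 16 h compound exposure at 37 C, live LYMP1-002 lymphoblastoid cells (2500/well) were quantified by cleavage of cell-permeant GF-AFC substrate, read at 405/510 nm after 60 min. Concentration-response fitted with Hill equation for AC50.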
The nature of test [6]: MultiTox-Fluor Cytotoxicity Assay - LYMP1-002 - Dead Cells (AID 960). Further: nearly all actives have a fitted effect of over 60% in size. Summed up:
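Dead-cell fluorescence (Ex/Em 485/520) after 16 h compound exposure at 37 C of LYMP1-002 lymphoblastoid cells in complete medium; AC50 by Hill equation, with data scaled between DMSO and 15 uM tetraoctylammonium bromide.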

The nature of test [7]: MultiTox-Fluor Cytotoxicity Assay - LYMP1-003 - Dead Cells (AID 961). Further: nearly all actives have a fitted effect of over 70% in size. Put shortly: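 LYMP1-003 human lymphoblastoid cells (2500/well) exposed to compound 16 h at 37 C in complete medium; dead-cell protease read with bis-AAF-R110 fluorescence (Ex/Em 485/520) after 60 min at room temperature. Normalized to DMSO and 15 uM tetraoctylammonium bromide; AC50 from Hill fit.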
Test [8] is described as follows: Cell Viability - LYMP1-003 - Assay at 40 hr (AID 964). Further: potency means the concentration at half of the fitted maximal effect; nearly all actives have a fitted effect of over 60% in size. Put shortly: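 Viability is taken as cellular ATP, read by CellTiter-Glo luminescence after 40 h of compound exposure at 37 C. Cells: human lymphoblastoid line LYMP1-003 at 2500/well; AC50 values derived by Hill-equation fitting of concentration-response data.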

Muscarinic acetylcholine receptor M1 (Rattus norvegicus), sequence (P08482 whole entry, looked up): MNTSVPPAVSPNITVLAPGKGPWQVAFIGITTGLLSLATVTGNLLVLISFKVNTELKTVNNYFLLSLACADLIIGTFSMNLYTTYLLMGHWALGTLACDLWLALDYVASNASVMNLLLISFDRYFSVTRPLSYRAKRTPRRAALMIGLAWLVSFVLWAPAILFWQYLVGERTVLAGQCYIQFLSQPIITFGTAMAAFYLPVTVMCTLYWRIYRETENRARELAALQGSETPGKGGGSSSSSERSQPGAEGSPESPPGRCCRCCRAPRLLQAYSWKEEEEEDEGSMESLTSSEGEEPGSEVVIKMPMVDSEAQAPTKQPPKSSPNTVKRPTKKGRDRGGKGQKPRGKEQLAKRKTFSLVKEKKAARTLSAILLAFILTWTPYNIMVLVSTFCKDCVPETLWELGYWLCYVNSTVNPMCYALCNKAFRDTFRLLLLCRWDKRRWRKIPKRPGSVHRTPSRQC
Pyruvate kinase (Leishmania mexicana), sequence (Q27686 2-499 E452W): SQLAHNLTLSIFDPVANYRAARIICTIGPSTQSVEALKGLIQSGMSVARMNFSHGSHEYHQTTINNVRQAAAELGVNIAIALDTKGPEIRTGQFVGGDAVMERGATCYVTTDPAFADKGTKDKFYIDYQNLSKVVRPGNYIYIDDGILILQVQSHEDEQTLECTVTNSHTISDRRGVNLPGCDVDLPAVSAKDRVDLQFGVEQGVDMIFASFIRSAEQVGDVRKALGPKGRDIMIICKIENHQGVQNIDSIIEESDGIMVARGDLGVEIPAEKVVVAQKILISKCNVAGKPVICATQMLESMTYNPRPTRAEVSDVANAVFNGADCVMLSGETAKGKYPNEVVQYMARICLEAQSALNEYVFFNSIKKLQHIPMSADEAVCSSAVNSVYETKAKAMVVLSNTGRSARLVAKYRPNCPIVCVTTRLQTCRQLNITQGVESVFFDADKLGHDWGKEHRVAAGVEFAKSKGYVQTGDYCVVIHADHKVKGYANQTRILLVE
Pyruvate kinase PKM (Homo sapiens), sequence (P14618 whole entry, looked up): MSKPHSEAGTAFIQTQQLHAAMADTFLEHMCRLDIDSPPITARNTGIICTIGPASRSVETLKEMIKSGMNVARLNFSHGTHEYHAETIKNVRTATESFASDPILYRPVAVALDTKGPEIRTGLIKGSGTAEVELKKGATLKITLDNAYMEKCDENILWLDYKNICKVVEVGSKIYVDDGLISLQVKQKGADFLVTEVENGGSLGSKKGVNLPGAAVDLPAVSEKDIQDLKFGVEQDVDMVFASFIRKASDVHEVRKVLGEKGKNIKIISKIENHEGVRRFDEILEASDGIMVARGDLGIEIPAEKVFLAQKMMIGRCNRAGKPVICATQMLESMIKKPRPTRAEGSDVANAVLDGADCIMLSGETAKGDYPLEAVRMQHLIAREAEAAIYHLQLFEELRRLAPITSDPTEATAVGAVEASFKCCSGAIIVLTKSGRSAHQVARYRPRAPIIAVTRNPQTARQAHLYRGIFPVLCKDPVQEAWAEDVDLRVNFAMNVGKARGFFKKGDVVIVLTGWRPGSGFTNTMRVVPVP

For `c1cnc2c(c1)ccc1cccnc12`, the Potency result in test [1], in test [2], in test [3], in test [5], in test [6] and in test [7] was “inactive” each time. In test [4], the outcome was inactive. Moreover, in test [8], the Potency was 7.94 µM (active).
Regarding `Fc1ccc(C(OCCCc2cnc[nH]2)c2ccc(F)cc2)cc1`, the values for the Potency in test [1] and in test [2] were 5.01 µM (active) and 7.94 µM (active), respectively. In addition, the Potency entry in test [3] is “inactive”. Besides, the call in test [4] was inactive.
